Hits are enriched below; roughly 2.3% of the tested compounds scored in any of these assays.
Bst PK mod – pyruvate kinase (B. stearothermophilus) modulation; purified pyruvate kinase, luminescence ATP production; ribose 5-phosphate activator present at AC10; Potency, µM; 51,000 compounds, 1.2% hits; AID 361; in the data active means potency below about 11 µM; inconclusive means mostly about 12 µM to 25 µM;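 the screen sought inhibitors and activators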;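 further: scaled between full activation by ribose 5 phosphate and full inhibition by luteolin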
GBA mod – modulators of human glucocerebrosidase | AID 360 | purified enzyme, resorufin glucoside fluorescence (screen aimed at inhibitors), 20 min | Potency, µM | P04062 | 48,000 compounds, 1.1% hits; in the data active means potency below about 15 µM; inconclusive means mostly about 16 µM to 33 µM;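 further: the screen sought inhibitors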
Target sequence (P04062 whole entry, looked up): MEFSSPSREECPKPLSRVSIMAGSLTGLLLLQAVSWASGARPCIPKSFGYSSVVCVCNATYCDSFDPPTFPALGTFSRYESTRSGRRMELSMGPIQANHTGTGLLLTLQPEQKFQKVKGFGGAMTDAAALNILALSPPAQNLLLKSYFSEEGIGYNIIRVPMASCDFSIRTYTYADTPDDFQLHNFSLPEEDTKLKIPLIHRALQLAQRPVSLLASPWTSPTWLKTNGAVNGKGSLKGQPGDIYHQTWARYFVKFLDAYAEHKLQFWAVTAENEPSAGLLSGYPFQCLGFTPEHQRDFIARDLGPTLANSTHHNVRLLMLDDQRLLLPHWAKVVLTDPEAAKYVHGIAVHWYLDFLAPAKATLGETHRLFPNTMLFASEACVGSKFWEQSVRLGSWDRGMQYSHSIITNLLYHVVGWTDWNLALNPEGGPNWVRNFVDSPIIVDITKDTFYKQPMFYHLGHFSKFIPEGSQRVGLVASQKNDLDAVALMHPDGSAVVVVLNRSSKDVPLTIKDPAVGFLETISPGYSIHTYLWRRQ
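Compounds titrated against 0.2 nM normal enzyme, 30 uM resorufin beta-D-glucopyranoside substrate, citrate/phosphate buffer with taurocholate and tween-20, pH 5.9. Reaction ran 20 min at room temperature; fluorescence (Ex 548/Em 600) gave AC50.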
Numbers without * were called inactive; i = inactive; ? = inconclusive; / = not tested or not shown. Potency means the concentration at half of the fitted maximal effect.

SMILES	Bst PK mod	GBA mod
COCCn1c(C2CCCCC2)nc2sc3ccccc3c(=O)c2c1=O	>57	>76.9
COc1ccc(OC)c2[nH]c(=O)c(CCNS(=O)(=O)c3ccccc3)cc12	?	>76.9
O=C(c1cc2ccccc2oc1=O)N(Cc1ccco1)CC1CCCO1 (stereo not given)	>57	>76.9
CC(C)(C)n1ncc2c(=O)n(CC(=O)Nc3ccc(Cl)cc3)cnc21	>57	>76.9
Cc1csc(NC(=O)c2sc3nc(-c4cccs4)ccc3c2N)n1	7.41*	>76.9
Oc1ccc(-c2[nH]ncc2-c2ccc(Cl)cc2)c(O)c1	>57	/
Cn1ncc2c1ncn1c(-c3ccccc3Cl)nnc21	>57	>76.9
O=C(Nc1cccc(O)c1)c1ccc(Br)cc1	/	>76.9
N#CC1=C(N)N(c2ccccc2C#N)C2=C(C(=O)CCC2)C1c1ccsc1 (stereo not given)	>57	>76.9
O=c1[nH]c(CN2CCN(C/C=C/c3ccccc3)CC2)nc2ccccc12	>57	>76.9
COC(=O)c1c(-c2cccs2)csc1NC(=O)c1cccnc1	7.67*	>76.9
O=C(CSc1nnc(C2CCCCC2)n1Cc1ccccc1)NCc1ccco1	>57	>76.9
O=C(Nc1ccc(-c2cn3ccsc3n2)cc1)C1CCCC1	2.43*	?
COc1cccc(-c2cc(C(=O)Nc3ccccc3SC)no2)c1	/	>76.9
O=C(NCCOc1ccccc1)c1ccc2c(c1)OCO2	8.06*	>76.9
CC(C)Cn1cc(C(=O)N2CCN(c3ccccn3)CC2)c2c3ccccc3n(C)c2c1=O	>57	/
CCCc1[nH]n(-c2nc3ccccc3s2)c(=O)c1C=NCC1CCCO1 (stereo not given)	/	12.7*
O=C(NCC1CCCO1)c1ccccc1-c1nc(-c2ccc(Cl)cc2)no1 (stereo not given)	10.5*	i
CCN1CCN(c2ccc(NC(=O)COc3ccccc3Cl)cc2)CC1	>57	15.2*
Cc1ccc(NC(=O)c2cccc(Cl)c2)nc1	>57	>76.9
CN(C(=O)c1ccccc1)c1nc2ccccc2s1	8.47*	>76.9
CCOc1ccc(-c2cc(C(=O)NCCCN3CCN(CC)CC3)c3ccccc3n2)cc1	10*	>76.9
Cn1cc(/C=N/n2cnc3sc4c(c3c2=O)CCCC4)c2ccccc21	>57	11.7*
CCCS(=O)(=O)Nc1cc(C(F)(F)F)ccc1OCCOC	>57	>76.9
O=S(=O)(NC1CCCCCC1)c1cccc2cccnc12	11*	>76.9
SMILES	Bst PK mod	GBA mod
Cc1nnc(SCC(=O)Nc2ccc(N3CCOCC3)cc2)o1	>57	>76.9
Cn1c(=O)[nH]c(=O)c2c1nc(N1CCOCC1)n2CCSc1ncccn1	>57	>76.9
Cc1[nH]n2c(=O)cc(C(C)C)nc2c1-c1ccccc1	>57	>76.9
COc1ccccc1-c1nc(C#N)c(N2CCN(c3ccccc3)CC2)o1	/	10.1*
Cc1noc(/C=C/N(C)C)c1S(=O)(=O)N1CCCC(C(=O)NCc2ccc(Cl)cc2)C1 (stereo not given)	>57	14*
CCOCCn1c(=O)c2c(nc3n2CCN3c2ccc(CC)cc2)n(C)c1=O	>57	>76.9
COC(=O)c1ccc2c(=O)n(CCC3=CCCCC3)c(SCC(=O)N3CCCC3)nc2c1	>57	>76.9
Cc1ccc(C(=O)Nc2ccc(Cl)cn2)cc1	9.14*	>76.9
Cc1cc(C)nc(NCCCc2ccccc2)n1	>57	/
CC(=O)Nc1ccc2nc(-c3ccccn3)[nH]c2c1	?	>76.9
COc1ccc(-c2cc(C(=O)Nc3cnn(Cc4ccccc4C)c3)no2)cc1OC	>57	>76.9
COc1ccc(-n2nc3cc(C)c(NC(=O)c4cccnc4)cc3n2)cc1	9.61*	>76.9
Fc1ccc(-c2cc3nc(-c4ccccc4)cc(N4CCN(CCN5CCOCC5)CC4)n3n2)cc1	2.45*	?
Cc1ccc(S(=O)(=O)c2c(N)n(/N=C/c3ccco3)c3nc4ccccc4nc23)cc1	>57	>76.9
CCOC(=O)c1sc(NC(=O)c2cccs2)cc1C	/	>76.9
O=C(Oc1cccc2cccnc12)c1ccc(Br)o1	i	>76.9
CC(CCc1ccco1)NC(=O)CSc1cc(=O)n(C)c2ccccc12 (stereo not given)	>57	>76.9
COCCCNC(CC(=O)Nc1ccccc1C(=O)OC)C(=O)O (stereo not given)	>57	>76.9
Cn1c(C(=O)O)c(CC(=O)NCc2cccnc2)c2ccccc21	>57	>76.9
Cc1cc(C)cc(-n2nnc(C(=O)NCc3ccccc3Cl)c2N)c1	>57	>76.9
Cc1c(C)[n+](=O)c2c(n1[O-])CCCCC2	>57	>76.9
CNc1nc(NC)nc(-n2c(C(F)(F)F)nc3ccccc32)n1	/	>76.9
CCCCN1CCc2c([nH]c3c(C)cccc23)C1=O	>57	9.79*
O=C1C2C3C=CC(C3)C2C(=O)N1CNc1ccc(O)cc1 (stereo not given)	i	11.6*
O=C(c1ccc(=O)oc1)N1CCCc2ccccc21	>57	>76.9
SMILES	Bst PK mod	GBA mod
CCCCSc1nc(C)c(CC(=O)O)c(=O)[nH]1	>57	>76.9
COc1ccccc1-n1cc(C(=O)NCC(=O)N2CCN(c3ccccc3)CC2)c2ccccc2c1=O	3.65*	>76.9
COc1ccc(NC(=O)CN2CCN(CC(=O)Nc3ccccc3Cl)CC2)cc1Cl	>57	/
CCn1c(SCC(=O)Nc2cc3oc4ccccc4c3cc2OC)nnc1-c1cccs1	>57	>76.9
Cc1ccc2c(c1)N(Cc1ccncc1)C(=O)C(C)O2 (stereo not given)	>57	>76.9
C=CCn1c(-c2ccc(OC)c(OC)c2)cs/c1=N\c1ccccn1	6.93*	>76.9
Cc1nn(CC(=O)Nc2ccccc2)c(=O)c2ccccc12	>57	>76.9
CC1(C)CC(NC(=O)c2coc(=O)c(Br)c2)CC(C)(C)N1	>57	>76.9
CCCCOc1ccc(-c2nnn(CC(=O)Nc3ncc(CC(=O)OCC)s3)n2)cc1	>57	>76.9
O=C(NCC1COc2ccccc2O1)Nc1ccccc1F (stereo not given)	>57	>76.9
COc1ccc(C(=O)NC(=O)Nc2cc(C)ccn2)cc1	0.635*	>76.9
O=C(C1CCC(=O)N1C1CCCCC1)N1CCN(c2ccc(F)cc2)CC1 (stereo not given)	>57	>76.9
O=C(CCCc1cccs1)N1CCN(S(=O)(=O)c2ccccc2Br)CC1	>57	>76.9
COc1cccc(-c2cc(C(=O)Nc3cccc(O)c3)no2)c1	5.63*	14.6*
CC(C)C(=O)Nc1cccc(C(=O)Nc2nccs2)c1	>57	/
O=C(Nc1cccc(-c2nc3ccccc3[nH]2)c1)c1ccco1	i	?
CCOc1ccc2cc(C#N)c(SCC(=O)NC(C)CC)nc2c1 (stereo not given)	>57	>76.9
COc1ccc(-c2nn3c(-c4ccccc4)nnc3s2)cc1	3.39*	>76.9
O=C1c2ccccc2S(=O)(=O)N1Cc1nnc(-c2ccccc2Br)o1	/	>76.9
O=C(CSc1nnc(-c2ccco2)n1Cc1ccccc1)c1ccc(F)cc1	>57	>76.9
CCCn1cnc2c(c1=O)c1nc3ccccc3nc1n2CCC1=CCCCC1	>57	>76.9
COc1cc(C(C)=O)ccc1OCC(=O)c1cc(C)n(C2CC2)c1C	>57	>76.9
COC(=O)NCCOC(=O)N(O)c1ccc(Br)cc1	>57	>76.9
Cc1[nH]n2c(=O)c3c(nc2c1-c1ccc(Cl)cc1)CCC3	>57	11.7*
COc1ccc(-c2noc(-c3cccc(Cl)c3)n2)cc1OC	>57	i
